High-throughput results deposited in PubChem by National Center for Advancing Translational Sciences (NCATS).
An excerpt weighted towards active compounds, which were near 4.7% of everything screened.
D1 ag: human D1 receptor agonism; P21728; HEK293 T-REx D1 cells, calcium flux, agonist mode; activation, % at 2 µM; 1% of 360,000 active; AID 504660; also: 0% is about no effect
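Agonism was scored from calcium flux recorded over 180 s (1 read/s) after pintool compound addition, following a 10-cycle baseline. Cells were inducible force-coupled HEK293 TREx D1, plated overnight at 30 C and loaded with no-wash calcium dye.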
TRHR ag: activates the human TRH receptor; P34981; TRHR cells, calcium flux fluo-8, FDSS agonist mode; activation, % at 2 µM; 0.18% of 360,000 active; AID 493084; also: 0% is about no effect
Target sequence (P34981 whole entry, looked up): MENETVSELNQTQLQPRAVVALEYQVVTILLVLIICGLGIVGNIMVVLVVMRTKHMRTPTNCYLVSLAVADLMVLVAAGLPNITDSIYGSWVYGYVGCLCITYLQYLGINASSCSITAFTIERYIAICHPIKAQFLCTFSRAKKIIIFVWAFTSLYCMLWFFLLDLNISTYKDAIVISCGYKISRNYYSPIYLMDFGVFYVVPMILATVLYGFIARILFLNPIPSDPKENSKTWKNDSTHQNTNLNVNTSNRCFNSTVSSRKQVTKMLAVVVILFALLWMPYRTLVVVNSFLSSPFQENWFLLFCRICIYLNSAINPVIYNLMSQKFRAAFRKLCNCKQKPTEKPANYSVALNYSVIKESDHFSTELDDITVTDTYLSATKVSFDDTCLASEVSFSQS
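In this calcium-flux screen, cells bearing human TRHR are dye-loaded with fluo-8, baselined for 10 cycles, then exposed to library compounds; positive kinetic calcium responses during the agonist phase mark hits, with TRH as control.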
D1 potentiator: enhances dopamine response at the human D1 receptor; P21728; HEK293 TREx D1 cells, calcium flux, dopamine EC20 potentiation; potentiation, % at 10 µM; 0.036% of 360,000 active; in the data active = potentiation above about 30%; also: 0% is about no effect
TRHR PAM: TRH receptor (human) allosteric enhancement; P34981; TRHR cells, fluo-8 calcium fluorescence, EC20 TRH enhancement; enhancement, % at 2 µM; 0.66% of 360,000 active; in the data active = enhancement above about 30%; also: 0% is about no effect
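Enhancer read-out: after compound pinning and an initial kinetic agonist-mode read, an EC20 of TRH (10 nM final) was injected and fluo-8 calcium signal (Ex 480/Em 530) followed at 1 s/cycle for 100 cycles in TRHR-expressing cells.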
D1 antag: antagonists of human D1 dopamine receptor; P21728; HEK293 TREx D1 cells, calcium flux, dopamine EC80; stronger effect = lower value; activity change, negative = inhibition, % at 10 µM; 3.2% of 360,000 active; in the data active = activity change below about -30%; also: % is scaled to controls: 0 for no effect and ±100 for the full control effect
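Allosteric or orthosteric antagonism assessed as attenuation of the calcium response to EC80 dopamine, added 180 s after compound, in induced HEK293 Trex D1 cells loaded with no-wash calcium dye.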
An asterisk follows results filed as active; . = not tested or not shown; ! = not confirmed by another sample. Rule as the data show it, unless noted: active = activation above about 30%; inactive = the rest.

SMILES	D1 ag	TRHR ag	D1 potentiator	TRHR PAM	D1 antag
O=C(NCC(c1ccc2c(c1)OCO2)N1CCN(c2ccccc2)CC1)C(=O)Nc1ccc(F)cc1 (stereo unspecified)	0	1	-3	2	34
COc1ccc(/C(N)=N/OC(=O)CCc2ccccc2)cc1OC	-1	-1	-5	-6	-31*
CCCCNC(=O)CSc1nnc(-c2ccc(S(=O)(=O)N3CCCC3)cc2)n1C	-2	1	-7	-2	-68*
COc1ccc(OCC(O)CNC(=O)Nc2cc(F)ccc2C)cc1 (stereo unspecified)	-1	0	-7	3	-41*
COc1ccc(C)cc1NC(=O)NCc1cccn1Cc1ccccc1	1	0	1	-16	-2
O=C(c1ccc(CSc2nc3ccncc3n2Cc2ccccc2F)cc1)N1CCCCCC1	0	0	-3	3	19
CCOc1ccccc1NC(=O)c1ccc2c(Cl)c3c(nc2c1)CCC3	3	-1	-1	1	-1
COc1ccc(OC)c(NC(=O)CCc2c(C)nn(-c3ccc(N4CCCC4)nn3)c2C)c1	0	-1	-4	2	-19
Cc1ccc(-c2nnc(SCC(=O)N3CCCC3)o2)cc1	2	0	-2	-9	0
O=C1c2[nH]nc(-c3ccccc3O)c2C(c2ccc(F)cc2)N1CCO (stereo unspecified)	2	0	-1	-1	-9
Cc1cccc(-c2nc3ccccc3c(=O)[nH]2)c1	0	0	10	4	-30*
C#CC[N+]1(CC#Cc2ccc(C#CC[N+]3(CC#C)CCOCC3)cc2)CCOCC1	0	0	-4	3	-81*
CNc1ccc2c3c(cccc13)C(=O)N(C)C2=O	338*	262*	-18	47*	-38*
CCOc1ccc(-c2cnc(NCc3ccc(OC)cc3OC)n2C)cc1	-1	0	-3	-2	2
O=C(Nc1ccccc1Oc1ccccc1)c1cc([N+](=O)[O-])ccc1Cl	3	-1	-10	41*	-1
Cc1cc2c(s1)c1cnn(Cc3cccc(Cl)c3)c(=O)c1n2C	2	1	0	6	-5
Cc1cc(C)cc(-n2c(C)cc(/C=N/NC(=O)CSc3ncccn3)c2C)c1	44*	0	7	-1	14
COc1nc(N2CCCC2)nc(-n2nnc(C(C)=O)c2C)n1	0	0	-1	1	5
O=C(CSC(=S)N1CCCC1)N(Cc1nnc(-c2ccccc2Cl)o1)C1CC1	5	0	.	-1	-67*
CC1CN(C(=S)Nc2ccc(F)cc2F)CC(C)O1 (stereo unspecified)	0	0	5	-5	2
CCOc1ccc2oc(=O)cc(CN3CCN(c4ccc(Cl)cc4)CC3)c2c1	3	0	4	-2	37
C=CCSc1nc(N)c(C#N)c(-c2ccc(C)cc2)c1C#N	2	0	-5	38*	-4
O=C(NCc1cccc(Cl)c1)c1ccc2nc(N3CCCCC3)sc2c1	2	1	0	1	-1
Cc1ccc(OCCC(=O)OCC(=O)Nc2ccc3c(c2)OCO3)cc1	4	0	-6	-3	-64*
COc1ccc(NC(=O)CCn2c(=O)c3cccn3c3ccccc32)cc1	1	-1	7	-1	4
SMILES	D1 ag	TRHR ag	D1 potentiator	TRHR PAM	D1 antag
C(#Cc1ccccc1)C[N+]1(CC#Cc2cccc3ccccc23)CCCC1	1	0	-6	3	-25
CCc1nc2ccc(C(=O)Nc3cccc(C(C)=O)c3)cc2nc1CC	0	-1	5	1	7
Cc1cccc(C(=O)N2CCN(c3ccc([N+](=O)[O-])c(NCc4ccco4)c3)CC2)c1	3	0	-10	12	-67*
O=C(NC1=NCCS1)c1cc(-c2ccc(F)cc2)nc2ccccc12	-1	1	-4	10	-37*
O=C(O)c1cccc(S(=O)(=O)N2CCN(S(=O)(=O)c3ccc4c(c3)OCCO4)CC2)c1	0	2	14	6	-11
COCCCn1c(=O)/c(=C\c2ccc(OC(F)F)c(OC)c2)s/c1=C(/C#N)C(N)=O	2	-1	-7	-2	-44*
COc1ccc(C(=O)Oc2ccc(/C=N/O)cc2)cc1	3	0	-3	7	-35*
COc1ccc(CCNC(=O)COc2ccc(N(C)S(=O)(=O)c3ccc(C)cc3)cc2)cc1	16	0	2	-6	-31*
Cc1cccc(NC(=O)c2c(NC(=O)C(F)(F)F)sc3c2CCCCC3)c1	34*	1	-2	10	-37*
CN(C1CCCC1)C1CCN(C(=O)CNC(=O)/C=C/c2ccccc2)CC1	3	1	-2	3	-13
Cc1cc2oc(C(=O)Nc3c(C(=O)Nc4ccccc4)oc4ccccc34)cc(=O)c2cc1C	3	-1	-1	3	-43*
CCOC(=O)c1c(S(=O)(=O)NCC(=O)N2CCN(c3ccccc3OC)CC2)c(C)n(C)c1C	0	0	3	-2	-32*!
Cc1ccc(-c2cc(-c3n[nH]c(=S)n3C)c3ccccc3n2)cc1	1	0	-5	-25	-37*
CCSc1ccc2c(c1)N(CCCN1CCN(C)CC1)c1ccccc1S2	19	1	-5	4	-91*
CCCCCn1ncc2c3sc(C)cc3n(C)c2c1=O	2	-2	-2	-2	-2
Cc1ccc2[nH]c3c(N4CCc5ccccc5C4)ncnc3c2c1	10	-1	-11	6	-61*
CCNC(=S)NNC(=O)c1cc(CC(C)C)nc2ccccc12	2	0	-1	-5	-46*
CCc1ccc(-c2nc(CS(=O)CC(=O)NCCc3ccc(C)cc3)c(C)o2)cc1 (stereo unspecified)	0	0	-9	8	-9
O=c1[nH]ncc2c3ccccc3n(Cc3ccc(F)cc3)c12	2	0	1	8	-1
CCc1ccc(N(CC(=O)NC2CCCC2)C(=O)CCC(=O)Nc2ccccn2)cc1	0	1	0	31*	-1
Cc1ccc(C)c2[nH]c(=O)c(CN(CCN3CCCC3)C(=O)Nc3cccc(Cl)c3)cc12	39*	0	-11	3	-12
CCn1cc(C(=O)NCCCO)c(=O)c2cc(F)c(N3CCN(C)CC3)cc21	3	1	0	1	7
O=C(NCC1OCCc2ccccc21)c1ccc(NC(=O)c2ccccc2Cl)cc1 (stereo unspecified)	12	1	-4	-2	-37*
